Several values for one entry are separate records, joined by “and”; a condition that tells them apart may be missing. Identical values can stand only once. Inconclusive results are not listed. Some compounds were tested as several samples or in several runs, with calls that do not always agree. Activity calls are given as the source filed them. Calls come from the whole dose curve; as a rule, active = well fitted curve in the direction sought with a large enough effect in the repeat runs; inconclusive = weak or mixed curves; inactive = no such curve, though single readings can be large; an effect the other way counts as inactive or inconclusive.
Experiments:
[1] = A CellTox Green Cytotoxicity Assay to monitor cytotoxicity in HEK293 cells - 40 hour (AID 1224871); note: nearly all actives have a fitted effect of over 45% in size; note: potency is the fitted concentration of half-maximal effect
Procedure, shortened: (§1)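 Fluorescence from a DNA-binding dye excluded by viable cells was measured repeatedly in the same HEK293 wells (600 cells/well) during continuous compound exposure at 37 C. Each assay gives one read point: 0, 8, 16, 24, 32 or 40 h.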

[2] = qHTS RealTime-Glo MT Cell Viability Assay in HEK293 cells - 16 hour (AID 1224872); note: top concentration of the series differs between compounds; nearly all actives have a fitted effect of over 50% in size
Procedure, shortened: (§2)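 Viability tracked continuously by luminescence as live cells reduce a prosubstrate for NanoLuc; HEK293 cells preincubated 5 h, compound-treated at 37 C, and read at 0, 8, 16, 24, 32 and 40 h.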

[3] = qHTS RealTime-Glo MT Cell Viability Assay in HepG2 cells - 8 hour (AID 1224873); note: nearly all actives have a fitted effect of over 55% in size
Procedure, shortened: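 HepG2 cells mixed with RealTime-Glo MT reagents (NanoLuc plus cell-permeant prosubstrate) were seeded at 600 cells/well, incubated 5 h at 37 C/5% CO2, then pinned with compounds in DMSO; nonlytic luminescence tracked viability during 40 h treatment.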

[4] = qHTS RealTime-Glo MT Cell Viability Assay in HEK293 cells - 40 hour (AID 1224874); conditions: RealTime-Glo luminescence; max response: stronger effect = lower value; note: nearly all actives have a fitted effect of over 50% in size
Procedure, shortened: (§3)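 Luminescence, which tracks viable cell number through reduction of the prosubstrate to a NanoLuc substrate, was read over continuous 37 C culture. Cells (600/well) were premixed with reagent and rested 5 h before 23 nL of compound in DMSO was pinned.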

[5] = A CellTox Green Cytotoxicity Assay to monitor cytotoxicity in HEK293 cells - 24 hour (AID 1224875); note: series mostly up to about 77 µM; nearly all actives have a fitted effect of over 45% in size
Procedure, shortened: as §1

[6] = A CellTox Green Cytotoxicity Assay to monitor cytotoxicity in HepG2 cells - 16 hour (AID 1224876); note: nearly all actives have a fitted effect of over 45% in size
Procedure, shortened: (§4)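 Real-time cytotoxicity: fluorescence of a cell-impermeant cyanine dye binding DNA of dead HepG2 cells, measured repeatedly (0–40 h) during compound exposure at 37 C. Cells seeded 600/well with reagent, dosed after 5 h.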

[7] = qHTS RealTime-Glo MT Cell Viability Assay in HepG2 cells - 32 hour (AID 1224877); note: nearly all actives have a fitted effect of over 55% in size
Procedure, shortened: (§5)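 Viability was tracked continuously by NanoLuc luminescence from prosubstrate reduced by living HepG2 cells, at successive time points over 40 h of compound exposure. Cells with reagent were preincubated 5 h at 37 °C before compound addition.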

[8] = A CellTox Green Cytotoxicity Assay to monitor cytotoxicity in HepG2 cells - 24 hour (AID 1224878); note: nearly all actives have a fitted effect of over 45% in size
Procedure, shortened: as §4

[9] = A CellTox Green Cytotoxicity Assay to monitor cytotoxicity in HepG2 cells - 40 hour (AID 1224879); note: nearly all actives have a fitted effect of over 40% in size; note: potency is the fitted concentration of half-maximal effect
Procedure, shortened: as §4

[10] = qHTS RealTime-Glo MT Cell Viability Assay in HEK293 cells - 0 hour (AID 1224880)
Procedure, shortened: as §3

[11] = A CellTox Green Cytotoxicity Assay to monitor cytotoxicity in HEK293 cells - 32 hour (AID 1224881); note: nearly all actives have a fitted effect of over 40% in size; note: potency is the fitted concentration of half-maximal effect
Procedure, shortened: as §1

[12] = A CellTox Green Cytotoxicity Assay to monitor cytotoxicity in HepG2 cells - 0 hour (AID 1224882); note: nearly all actives have a fitted effect of over 35% in size
Procedure, shortened: as §4

[13] = A CellTox Green Cytotoxicity Assay to monitor cytotoxicity in HepG2 cells - 32 hour (AID 1224883); note: nearly all actives have a fitted effect of over 50% in size; note: potency is the fitted concentration of half-maximal effect
Procedure, shortened: as §4

[14] = A CellTox Green Cytotoxicity Assay to monitor cytotoxicity in HEK293 cells - 8 hour (AID 1224884); note: nearly all actives have a fitted effect of over 35% in size; note: potency is the fitted concentration of half-maximal effect
Procedure, shortened: as §1

[15] = qHTS RealTime-Glo MT Cell Viability Assay in HepG2 cells - 16 hour (AID 1224885); note: nearly all actives have a fitted effect of over 50% in size
Procedure, shortened: as §5

[16] = qHTS RealTime-Glo MT Cell Viability Assay in HEK293 cells - 24 hour (AID 1224886)
Procedure, shortened: as §2

[17] = qHTS RealTime-Glo MT Cell Viability Assay in HEK293 cells - 8 hour (AID 1224887)
Procedure, shortened: as §3

[18] = A CellTox Green Cytotoxicity Assay to monitor cytotoxicity in HEK293 cells - 16 hour (AID 1224888); note: nearly all actives have a fitted effect of over 35% in size
Procedure, shortened: as §1

[19] = qHTS RealTime-Glo MT Cell Viability Assay in HepG2 cells - 0 hour (AID 1224889); note: nearly all actives have a fitted effect of over 50% in size
Procedure, shortened: as §5

[20] = A CellTox Green Cytotoxicity Assay to monitor cytotoxicity in HepG2 cells - 8 hour (AID 1224890); note: nearly all actives have a fitted effect of over 45% in size
Procedure, shortened: as §4
% is set by controls: 0 for no effect and ±100 for the full control effect.

COC(=O)/C=C\C(=O)OC
inactive: Potency [1] | Potency [2] | Potency [3] | max response [4] 12.2% and 10.6% | Potency [5] | Potency [6] | Potency [7] | Potency [8] | Potency [9] | Potency [10] | Potency [11] | Potency [12] | Potency [13] | Potency [14] | Potency [15] | Potency [16] | Potency [17] | Potency [18] | Potency [19] | Potency [20]

Nc1cccc(C(F)(F)F)c1
40.1 µM (active) and inactive: Potency [14]
inactive: Potency [1] | Potency [2] | Potency [3] | max response [4] 3.13% and 0.276% | Potency [5] | Potency [6] | Potency [7] | Potency [8] | Potency [9] | Potency [10] | Potency [11] | Potency [12] | Potency [13] | Potency [15] | Potency [16] | Potency [18] | Potency [19] | Potency [20]

NCCNCCNCCN
inactive: Potency [1] | Potency [2] | Potency [3] | max response [4] 2.02% and 3.6% | Potency [5] | Potency [6] | Potency [7] | Potency [8] | Potency [9] | Potency [10] | Potency [11] | Potency [12] | Potency [13] | Potency [14] | Potency [15] | Potency [16] | Potency [17] | Potency [18] | Potency [19] | Potency [20]

CC(C)c1ccc(C(C)C)cc1
inactive: Potency [1] | Potency [2] | Potency [3] | max response [4] 6.04% and 0.0055% | Potency [5] | Potency [6] | Potency [7] | Potency [8] | Potency [9] | Potency [10] | Potency [11] | Potency [12] | Potency [13] | Potency [14] | Potency [15] | Potency [16] | Potency [18] | Potency [19] | Potency [20]

CC(=O)OC(C)(C)C1CC=C(C)CC1 (stereo not drawn)
inactive: Potency [1] | Potency [2] | Potency [3] | max response [4] 3.8% and -15.5% | Potency [5] | Potency [6] | Potency [7] | Potency [8] | Potency [9] | Potency [10] | Potency [11] | Potency [12] | Potency [13] | Potency [14] | Potency [15] | Potency [16] | Potency [17] | Potency [18] | Potency [19] | Potency [20]

OC1CCCCC1
inactive: Potency [1] | Potency [2] | Potency [3] | max response [4] 6.11% and 1.84% | Potency [5] | Potency [6] | Potency [7] | Potency [8] | Potency [9] | Potency [10] | Potency [11] | Potency [12] | Potency [13] | Potency [14] | Potency [15] | Potency [16] | Potency [17] | Potency [18] | Potency [19] | Potency [20]

CCCOCC(C)O (stereo not drawn)
inactive: Potency [1] | Potency [2] | Potency [3] | max response [4] 6.7% and -0.928% | Potency [5] | Potency [6] | Potency [7] | Potency [8] | Potency [9] | Potency [10] | Potency [11] | Potency [12] | Potency [13] | Potency [14] | Potency [15] | Potency [16] | Potency [17] | Potency [18] | Potency [19] | Potency [20]

CCOC(=O)c1ccc(O)cc1
inactive: Potency [1] | Potency [2] | Potency [3] | max response [4] -23.5% and -3.47% | Potency [5] | Potency [6] | Potency [7] | Potency [8] | Potency [9] | Potency [10] | Potency [11] | Potency [12] | Potency [13] | Potency [14] | Potency [15] | Potency [16] | Potency [17] | Potency [18] | Potency [19] | Potency [20]

N#CCC(=O)O
inactive: Potency [1] | Potency [2] | Potency [3] | max response [4] -0.419% and 10.1% | Potency [5] | Potency [6] | Potency [7] | Potency [8] | Potency [9] | Potency [10] | Potency [11] | Potency [12] | Potency [13] | Potency [14] | Potency [15] | Potency [16] | Potency [17] | Potency [18] | Potency [19] | Potency [20]

Nc1cccc(N)n1
inactive: Potency [1] | Potency [2] | Potency [3] | max response [4] 0.328% and -0.427% | Potency [5] | Potency [6] | Potency [7] | Potency [8] | Potency [9] | Potency [10] | Potency [11] | Potency [12] | Potency [13] | Potency [14] | Potency [15] | Potency [16] | Potency [17] | Potency [18] | Potency [19] | Potency [20]

O=C1O[C@H]([C@H](O)CO)C(O)=C1O
inactive: Potency [1] | Potency [2] | Potency [3] | max response [4] 0.913% and 0.152% | Potency [5] | Potency [6] | Potency [7] | Potency [8] | Potency [9] | Potency [10] | Potency [11] | Potency [12] | Potency [13] | Potency [14] | Potency [15] | Potency [16] | Potency [17] | Potency [18] | Potency [19] | Potency [20]

CC1=CC(=O)CC(C)(C)C1
40 µM (active) and inactive: Potency [11]
25.3 µM (active) and inactive: Potency [1] | Potency [9] | Potency [13]
inactive: Potency [2] | Potency [3] | max response [4] 9.76% | Potency [5] | Potency [6] | Potency [7] | Potency [8] | Potency [10] | Potency [12] | Potency [14] | Potency [15] | Potency [16] | Potency [17] | Potency [18] | Potency [19] | Potency [20]

Cc1cc(C)c(O)c(C)c1
inactive: Potency [1] | Potency [2] | Potency [3] | max response [4] 3.39% and -0.795% | Potency [5] | Potency [6] | Potency [7] | Potency [8] | Potency [9] | Potency [10] | Potency [11] | Potency [12] | Potency [13] | Potency [14] | Potency [15] | Potency [16] | Potency [17] | Potency [18] | Potency [19] | Potency [20]

Source: PubChem BioAssay (Tox21)
